Test results as given in ChEMBL document CHEMBL4296182, “CO-ADD screening of NIH NCI Diversity Set V”.
For part of these data: Results with a measured potency or affinity are listed apart.

How the values were obtained:
Staphylococcus aureus = test: Antibacterial activity against Staphylococcus aureus MRSA ATCC 43300 (CO-ADD:GP_020); MIC in CAMBH media using NBS plates, by Resazurin F(560/590); assay type: functional; conditions: Concentration 20 uM, ASSAY_TEST Inhibition of Bacterial Growth, detection method Resazurin, Fluorescence (ex560/em590), MEDIA CAMHB, plate type 384well, CORNING #3640, time 18 hr
Acinetobacter baumannii = test: Antibacterial activity against Acinetobacter baumannii ATCC 19606 (CO-ADD:GN_034); MIC in CAMBH media using NBS plates, by Resazurin F(560/590); assay type: functional; conditions: Concentration 20 uM, ASSAY_TEST Inhibition of Bacterial Growth, detection method Resazurin, Fluorescence (ex560/em590), MEDIA CAMHB, plate type 384well, CORNING #3640, time 18 hr
Escherichia coli = test: Antibacterial activity against Escherichia coli ATCC 25922 (CO-ADD:GN_001); MIC in CAMBH media using NBS plates, by Resazurin F(560/590); assay type: functional; conditions: Concentration 20 uM, ASSAY_TEST Inhibition of Bacterial Growth, detection method Resazurin, Fluorescence (ex560/em590), MEDIA CAMHB, plate type 384well, CORNING #3640, time 18 hr
Klebsiella pneumoniae = conditions: Concentration 20 uM; ASSAY_TEST Inhibition of Bacterial Growth; detection method Absorption (OD600); MEDIA CAMHB; plate type 384well; NBS; CORNING #3640; time 18 hr
Candida albicans = conditions: 20 µM
Cryptococcus neoformans = conditions: Concentration 20 uM; ASSAY_TEST Inhibition of Fungal Growth; detection method Resazurin; Absorption (OD600-OD570); plate type 384well; NBS; CORNING #3640

Q: O=c1nc(Oc2ccccc2)nc2ncccn12 was tested. Which Inhibition (Staphylococcus aureus) did it give?
A: 18.68%

Q: And the Inhibition (Acinetobacter baumannii)?
A: 13.4%

Q: And the Inhibition (Escherichia coli)?
A: 27.8%

Q: What about the Inhibition (Klebsiella pneumoniae) of the same compound?
A: 4.93%

Q: And the Inhibition (Candida albicans)?
A: 7.13%

Q: And the Inhibition (Cryptococcus neoformans)?
A: -13.98%

Q: How did the Inhibition (Staphylococcus aureus) turn out when c1ccc(-c2nc[nH]c2-c2ccccc2)cc1 was run?
A: 15.79%

Q: What about the Inhibition (Acinetobacter baumannii) of the same compound?
A: -13.75%

Q: And the Inhibition (Escherichia coli)?
A: 11.94%

Q: And the Inhibition (Klebsiella pneumoniae)?
A: 6.07%

Q: What about the Inhibition (Candida albicans) of the same compound?
A: -1.64%

Q: What about the Inhibition (Cryptococcus neoformans) of the same compound?
A: -10.72%

Q: For Cc1ccc(-c2cc(C(=O)O)c3ccccc3n2)c(C)c1, which Inhibition (Staphylococcus aureus) is on record?
A: 11.92%

Q: What about the Inhibition (Acinetobacter baumannii) of the same compound?
A: 8.6%

Q: What about the Inhibition (Escherichia coli) of the same compound?
A: -3.13%

Q: What about the Inhibition (Klebsiella pneumoniae) of the same compound?
A: 18.95%

Q: And the Inhibition (Candida albicans)?
A: 8.35%

Q: And the Inhibition (Cryptococcus neoformans)?
A: -6%

Q: With Cc1cc(/C=C2\SC(=S)NC2=O)cc(C)c1O as the compound, how does the Inhibition (Staphylococcus aureus) read?
A: -3.17%

Q: And the Inhibition (Acinetobacter baumannii)?
A: -16.06%

Q: What about the Inhibition (Escherichia coli) of the same compound?
A: 6.56%

Q: And the Inhibition (Klebsiella pneumoniae)?
A: 6.27%

Q: And the Inhibition (Candida albicans)?
A: 8.55%

Q: And the Inhibition (Cryptococcus neoformans)?
A: -10.24%

Q: How did the Inhibition (Staphylococcus aureus) turn out when CC(=O)[C@@]1(O)[C@H](C)C[C@H]2[C@@H]3C=C(C)C4=Cc5c(cnn5-c5ccccc5)C[C@]4(C)[C@H]3[C@@H](O)C[C@@]21C was run?
A: 3.25%

Q: What about the Inhibition (Acinetobacter baumannii) of the same compound?
A: -8.97%

Q: What about the Inhibition (Escherichia coli) of the same compound?
A: 7.95%

Q: And the Inhibition (Klebsiella pneumoniae)?
A: 0.96%

Q: What about the Inhibition (Candida albicans) of the same compound?
A: 4.25%

Q: And the Inhibition (Cryptococcus neoformans)?
A: -3.62%

Q: How did the Inhibition (Staphylococcus aureus) turn out when COC(=O)c1cc2c(n1S(=O)(=O)c1ccc(C)cc1)C(=O)C(=O)c1[nH]cc(C(=O)OCc3ccccc3)c1-2 was run?
A: 12.8%

Q: And the Inhibition (Acinetobacter baumannii)?
A: -9.93%

Q: What about the Inhibition (Escherichia coli) of the same compound?
A: 4.92%

Q: What about the Inhibition (Klebsiella pneumoniae) of the same compound?
A: 10.02%

Q: And the Inhibition (Candida albicans)?
A: -2.87%

Q: And the Inhibition (Cryptococcus neoformans)?
A: -5.89%

Q: How did the Inhibition (Staphylococcus aureus) turn out when CCOC(=O)C(C)c1c(C(=O)c2ccc(C)nc2)c2ccccc2n1C (stereo not drawn) was run?
A: 10.11%

Q: And the Inhibition (Acinetobacter baumannii)?
A: 9.14%

Q: And the Inhibition (Escherichia coli)?
A: -0.3%

Q: What about the Inhibition (Klebsiella pneumoniae) of the same compound?
A: 16.34%

Q: And the Inhibition (Candida albicans)?
A: 0.68%

Q: What about the Inhibition (Cryptococcus neoformans) of the same compound?
A: -10.08%

Q: For CCC(CO)Nc1nc2ccc(Cl)cc2c2ccccc12 (stereo not drawn), which Inhibition (Staphylococcus aureus) is on record?
A: 32.89%

Q: What about the Inhibition (Acinetobacter baumannii) of the same compound?
A: 5.43%

Q: And the Inhibition (Escherichia coli)?
A: 4.69%

Q: And the Inhibition (Klebsiella pneumoniae)?
A: 20.8%

Q: And the Inhibition (Candida albicans)?
A: 4.64%

Q: What about the Inhibition (Cryptococcus neoformans) of the same compound?
A: -2%

Q: How did the Inhibition (Staphylococcus aureus) turn out when Oc1ccc(N/C(S)=N/c2ccccc2)cc1 was run?
A: -2.99%

Q: What about the Inhibition (Acinetobacter baumannii) of the same compound?
A: 11.99%

Q: What about the Inhibition (Escherichia coli) of the same compound?
A: -4.05%

Q: And the Inhibition (Klebsiella pneumoniae)?
A: 4.37%

Q: And the Inhibition (Candida albicans)?
A: 4.77%

Q: What about the Inhibition (Cryptococcus neoformans) of the same compound?
A: 2.65%

Q: How did the Inhibition (Staphylococcus aureus) turn out when Oc1ncc(I)cc1I was run?
A: 37.5%

Q: What about the Inhibition (Acinetobacter baumannii) of the same compound?
A: 6.08%

Q: And the Inhibition (Escherichia coli)?
A: 2.67%

Q: And the Inhibition (Klebsiella pneumoniae)?
A: 22.74%

Q: And the Inhibition (Candida albicans)?
A: 4.4%

Q: What about the Inhibition (Cryptococcus neoformans) of the same compound?
A: 23.72%

Q: Which Inhibition (Staphylococcus aureus) does the source give for O=C(Cn1ccc(=O)[nH]c1=O)Nc1ccc(C(=O)O)c(O)c1 here?
A: 10.2%

Q: What about the Inhibition (Acinetobacter baumannii) of the same compound?
A: -9.39%

Q: What about the Inhibition (Escherichia coli) of the same compound?
A: 10.79%

Q: What about the Inhibition (Klebsiella pneumoniae) of the same compound?
A: 11.75%

Q: And the Inhibition (Candida albicans)?
A: -1.14%

Q: And the Inhibition (Cryptococcus neoformans)?
A: -6.61%

Q: With O=C(O)c1cc2ccccc2cc1Nc1ccccc1 as the compound, how does the Inhibition (Staphylococcus aureus) read?
A: 0.16%

Q: And the Inhibition (Acinetobacter baumannii)?
A: 5.64%

Q: And the Inhibition (Escherichia coli)?
A: -16.93%

Q: What about the Inhibition (Klebsiella pneumoniae) of the same compound?
A: 8.83%

Q: And the Inhibition (Candida albicans)?
A: 12.2%

Q: And the Inhibition (Cryptococcus neoformans)?
A: 17.2%

Q: Which results are given for CSc1nc(O)cc(Cl)n1?
A: Inhibition (Staphylococcus aureus): -1.6%; Inhibition (Acinetobacter baumannii): -4.84%; Inhibition (Escherichia coli): 7.44%; Inhibition (Klebsiella pneumoniae): 11.43%; Inhibition (Candida albicans): 2.04%; Inhibition (Cryptococcus neoformans): -0.01%
